Inconclusive results are not listed. Where a call stands in place of a potency, no number is given. Activity calls are given as the source filed them. Calls follow the shape of the dose curve; as a rule, active = well fitted cell-killing curve with a large enough effect in the repeat runs; inconclusive = weak or mixed curves; inactive = flat fitted curve, though single readings scatter.
Potency is read from the fitted curve at half-maximal effect.

The nature of the test: qHTS RealTime-Glo MT Cell Viability Assay in HepG2 cells - 32 hour (AID 1224877). Also: nearly all actives have a fitted effect of over 55% in size. As to conditions: RealTime-Glo luminescence; series mostly up to 76.8 µM. An excerpt:
U.S. Tox21 Program National Center for Advancing Translational Sciences [NCATS] NIH Chemical Genomics Center [NCGC] U.S. Environmental Protection Agency [EPA] National Institutes of Environmental Health Sciences [NIEHS] National Toxicology Program [NTP] U.S. Food and Drug Administration [FDA] Tox21 Assay Overview: Measure of cell viability is critical in the cell-base assay. Analysis of cell viability is necessary for the characterization of cell responses to cytotoxic drugs and environmental stress. A RealTime-Glo MT Cell Viability Assay to monitor cell viability in real time of continues cell culture during 40 hours of compound treatment was used to screen Tox21 10K library compounds in HepG2 cells. The RealTime-Glo MT Cell Viability Assay is a nonlytic, homogeneous, bioluminescent method to measure cell viability in real time using a simple, plate-based method. The assay involves adding NanoLuc luciferase and a cell-permeant prosubstrate to cells in culture. Viable cells reduce the proprietary prosubstrate to generate a substrate for NanoLuc luciferase. This substrate diffuses from cells into the surrounding culture medium, where it is rapidly used by the NanoLuc Enzyme to produce a luminescent signal. The signal correlates with the number of viable cells, making the assay well suited for cytotoxicity studies.
Tox21 Assay Protocol Summary: The mixture of HepG2 cell suspension and reagents were dispensed at 600cells/6 ul/well in 1536-well tissue culture treated black solid bottom plates using a Multidrop dispenser. After the assay plates were incubated at a 37 C/5% CO2 incubator for 5 hours, 23 nL of compounds dissolved in DMSO, positive and negative controls was transferred to the assay plate by a pintool work station. The plates were incubated at 37 C for 40 hours. The luminescence intensity were measured at 0h, 8h, 16h, 24h, 32h and 40h time points using ViewLux plate reader during compound treatment.
Background: Quantitative high-throughput screening tests each substance at several concentrations.
For the compound `CCNS(=O)(=O)c1ccc(C)cc1`, the Potency result is “inactive”. Same read-out and setting: under `CN1[C@@H]2CC[C@H]1CC(OC(=O)C(O)c1ccccc1)C2` (stereo not given in full) stands “inactive”; under `CC1=NN(c2cccc(S(=O)(=O)O)c2)C(=O)C1`, “inactive”.

For `CCN1C=CN(C)C1C` (stereo not given), the Potency entry is “inactive”. The same measure, in the same setting: under `NCCCC(N)(C(=O)O)C(F)F` (stereo not given) stands “inactive”; under `c1ccc(CCc2ccccc2)cc1`, “inactive”; under `CCCCS(=O)(=O)N[C@@H](Cc1ccc(OCCCCC2CCNCC2)cc1)C(=O)O`, “inactive”. For `COc1cccc(OC)c1C(=O)N[C@@H]1C(=O)N2[C@@H]1SC(C)(C)[C@@H]2C(=O)O`, the Potency entry was “inactive”. Turning to `Nc1ccccn1`, the Potency entry is “inactive”. On the same count and under the same terms, under `CC(C)C1CCC(O)CC1` (stereo not given) stands “inactive”.

Consider `CCCCN1C=CN(C)C1`, for which the activity change, negative = cytotoxic is -0.21% [at 15.8 µM] (inactive). Turning to `CCOCC(C)O` (stereo not given), the Potency result was “inactive”. With `Cc1cccc(C)c1NC(=O)CC12CCCN1CCC2`, the Potency result is “inactive”. As to `CC(C)(N)C#N`, the Potency entry is “inactive”. Turning to `NCCCC[C@H](N[C@@H](CCc1ccccc1)C(=O)O)C(=O)N1CCC[C@H]1C(=O)O`, the Potency entry was “inactive”. As for `Nc1ccn([C@@H]2O[C@H](CO)[C@@H](O)[C@@H]2O)c(=O)n1`, the Potency entry was “inactive”. Same read-out and setting: under `C=C(C)C(=O)OCC1CCCO1` (stereo not given) stands “inactive”.

Turning to `COCCOCC(OC)OC`, the Potency result was “inactive”. With `C[C@H]1[C@H](NC(=O)/C(=N/OC(C)(C)C(=O)O)c2csc(N)n2)C(=O)N1S(=O)(=O)O` (stereo in doubt), the Potency entry is “inactive”.

Take `CC/C=C\CCOC(C)OCC` (stereo not given): the Potency result was “inactive”. On to `[Ca+2]`, for which the Potency result was “inactive”.

As to `C[C@@H]1C[C@H]2[C@@H]3C[C@H](F)C4=CC(=O)C(Cl)=C[C@]4(C)[C@@]3(F)[C@@H](O)C[C@]2(C)[C@@]1(O)C(=O)CO`, the Potency result is “inactive”.

As for `Cc1ccc(C(=O)c2ccccc2)cc1`, the Potency entry was “inactive”. Regarding `c1coc(CNc2ncnc3nc[nH]c23)c1`, the Potency entry was “inactive”. Same read-out and setting: under `FB(F)F` stands “inactive”. For `CC(=O)C1CCCCC1=O` (stereo not given), the Potency entry was “inactive”.

For the compound `[K+]`, the Potency is 49 µM (active).

In the case of `CCCCCCCCCCCCCCCCCCO`, the Potency entry is “inactive”. Same read-out and setting: to `O=C(c1ccccc1)C1(O)CCCCC1` belongs “inactive”; to `CO/N=C(\C(=O)N[C@@H]1C(=O)N2C(C(=O)O)=C(CSc3nc(=O)c(O)nn3C)CS[C@H]12)c1csc(N)n1`, “inactive”; to `C=CC(=O)OCCCl`, “inactive”. On the same count and under the same terms, to `O=S(=O)(O)c1cccc2c(S(=O)(=O)O)cccc12` belongs “inactive”.

For the compound `Clc1cc(Cl)c(Cl)nc1Cl`, the Potency entry is “inactive”. The same measure, in the same setting: under `C=C[Si](OC(C)=O)(OC(C)=O)OC(C)=O` stands “inactive”; under `Cc1onc(-c2c(Cl)cccc2Cl)c1C(=O)Cl`, “inactive”; under `COCCOC[C@H](CC1(C(=O)NC2CCC(C(=O)O)CC2)CCCC1)C(=O)Oc1ccc2c(c1)CCC2` (stereo not given in full), “inactive”. With `COc1cc(C)nc(-n2nc(C)cc2OC)n1`, the Potency entry was “inactive”. Same read-out and setting: under `CC[N+](C)(CC)CCOC(=O)C1c2ccccc2Oc2ccccc21` stands “inactive”; under `COc1cc2c(cc1OC)-c1cc3ccc(OC)c(OC)c3c[n+]1CC2`, “inactive”; under `CCOC(=O)C(=O)CCCCCCl`, “inactive”.

The record behind these values is PubChem BioAssay (Tox21).
